Measured values as given in PubChem BioAssay (Tox21).
Records with an inconclusive call do not appear. Calls of active or inactive are those of the source. The call rests on the fitted dose curve; in most records, active means well fitted curve in the direction sought with a large enough effect in the repeat runs; inconclusive means weak or mixed curves; inactive means no such curve, though single readings can be large; an effect the other way counts as inactive or inconclusive.

Assays:
[1] = Caspase-3/7 induction in CHO-K1 cells by small molecules, qHTS cell viability counter screen (AID 1346979); further: nearly all actives have a fitted effect of over 35% in size; further: potency means the concentration at half of the fitted maximal effect
Procedure, shortened: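 Following a 5hr settling period, CHO-K1 cells at 1,500 per well received DMSO-dissolved compounds. Cell viability was quantified 16hr later by CellTiter-Fluor fluorescence, measured after 1hr with reagent at 37C.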

[2] = Caspase-3/7 induction in CHO-K1 cells by small molecules, qHTS assay (AID 1346980); further: nearly all actives have a fitted effect of over 15% in size
Procedure, shortened: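 Wild-type cells were seeded at 1,500 per well and settled 5 hr at 37 C, 5% CO2, then exposed to DMSO-dissolved compounds for 17 hr. Caspase-Glo 3/7 reagent was added, and luminescence was read after 30min at room temperature.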

[3] = Caspase-3/7 induction in HepG2 cells by small molecules, qHTS cell viability counter screen (AID 1346981); further: nearly all actives have a fitted effect of over 30% in size; further: potency means the concentration at half of the fitted maximal effect; on activity change, negative = cytotoxicity: series mostly up to about 92 µM
Procedure, shortened: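 Wild-type HepG2 cells (2,000/well) were allowed to settle for 5 hr at 37 C, 5% CO2, then dosed with compounds in DMSO by pin transfer. After 16 hr at 37 C, CellTiter-Fluor was added and fluorescence read 1 hr later.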

[4] = biological target: Nuclear receptor subfamily 1 group I member 2 (Homo sapiens) (UniProt O75469); assay: Human pregnane X receptor (PXR) small molecule agonists, qHTS assay (AID 1346982); further: nearly all actives have a fitted effect of over 35% in size; further: potency means the concentration at half of the fitted maximal effect
Chain of Nuclear receptor subfamily 1 group I member 2 (Homo sapiens) (O75469 whole entry, looked up): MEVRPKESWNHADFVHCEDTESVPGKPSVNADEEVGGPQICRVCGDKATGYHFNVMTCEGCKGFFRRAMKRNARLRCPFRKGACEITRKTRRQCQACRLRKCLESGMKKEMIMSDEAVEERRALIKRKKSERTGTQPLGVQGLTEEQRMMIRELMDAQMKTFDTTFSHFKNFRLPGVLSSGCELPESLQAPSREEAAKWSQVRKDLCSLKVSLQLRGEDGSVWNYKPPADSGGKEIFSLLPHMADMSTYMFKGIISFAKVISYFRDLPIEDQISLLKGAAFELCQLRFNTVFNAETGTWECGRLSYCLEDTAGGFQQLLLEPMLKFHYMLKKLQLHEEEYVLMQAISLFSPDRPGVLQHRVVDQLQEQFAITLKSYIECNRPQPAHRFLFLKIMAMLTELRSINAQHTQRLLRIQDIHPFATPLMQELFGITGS
Procedure, shortened: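 PXR-Luc HepG2 cells (CYP3A4 promoter-driven luciferase) were seeded in medium with 5% charcoal-stripped FBS, left 5 hr at 37 C, then exposed to compounds in DMSO for 24 hr. Luminescence was read after ONE-Glo addition.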

[5] = biological target: Cytochrome P450 2C19 (Homo sapiens) (UniProt P33261); assay: Cytochrome P450 Family 2 Subfamily C Member 19 (CYP2C19) small molecule antagonists: luciferase reporter qHTS assay (AID 1671197); further: nearly all actives have a fitted effect of over 65% in size; further: potency means the concentration at half of the fitted maximal effect; on activity change, negative = inhibition: series mostly up to about 120 µM
Chain of Cytochrome P450 2C19 (Homo sapiens) (P33261 whole entry, looked up): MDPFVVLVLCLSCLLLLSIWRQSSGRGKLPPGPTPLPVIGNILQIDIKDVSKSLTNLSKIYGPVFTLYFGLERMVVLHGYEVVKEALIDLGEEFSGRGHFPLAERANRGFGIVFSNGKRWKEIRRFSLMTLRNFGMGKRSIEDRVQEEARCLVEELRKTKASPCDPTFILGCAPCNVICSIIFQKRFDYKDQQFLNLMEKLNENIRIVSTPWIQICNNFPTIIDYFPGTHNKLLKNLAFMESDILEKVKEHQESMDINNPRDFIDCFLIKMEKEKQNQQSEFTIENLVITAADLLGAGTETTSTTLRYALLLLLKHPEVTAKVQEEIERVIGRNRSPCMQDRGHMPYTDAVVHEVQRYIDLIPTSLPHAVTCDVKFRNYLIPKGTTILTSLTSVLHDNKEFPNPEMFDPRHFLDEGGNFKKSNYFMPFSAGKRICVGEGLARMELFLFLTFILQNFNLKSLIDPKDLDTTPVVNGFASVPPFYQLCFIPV
Procedure, shortened: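 Inhibition of CYP2C19 was scored from loss of luminescence in a P450-Glo proluciferin substrate assay, NADPH-started and run 1 h at 37C, with ketoconazole as positive control.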

[6] = biological target: Cytochrome P450 2C9 (Homo sapiens) (UniProt P11712); assay: Cytochrome P450 Family 2 Subfamily C Member 9 (CYP2C9) small molecule antagonists: luciferase reporter qHTS assay (AID 1671198); further: nearly all actives have a fitted effect of over 50% in size; further: potency means the concentration at half of the fitted maximal effect; on activity change, negative = inhibition: series mostly up to about 120 µM
Chain of Cytochrome P450 2C9 (Homo sapiens) (P11712 whole entry, looked up): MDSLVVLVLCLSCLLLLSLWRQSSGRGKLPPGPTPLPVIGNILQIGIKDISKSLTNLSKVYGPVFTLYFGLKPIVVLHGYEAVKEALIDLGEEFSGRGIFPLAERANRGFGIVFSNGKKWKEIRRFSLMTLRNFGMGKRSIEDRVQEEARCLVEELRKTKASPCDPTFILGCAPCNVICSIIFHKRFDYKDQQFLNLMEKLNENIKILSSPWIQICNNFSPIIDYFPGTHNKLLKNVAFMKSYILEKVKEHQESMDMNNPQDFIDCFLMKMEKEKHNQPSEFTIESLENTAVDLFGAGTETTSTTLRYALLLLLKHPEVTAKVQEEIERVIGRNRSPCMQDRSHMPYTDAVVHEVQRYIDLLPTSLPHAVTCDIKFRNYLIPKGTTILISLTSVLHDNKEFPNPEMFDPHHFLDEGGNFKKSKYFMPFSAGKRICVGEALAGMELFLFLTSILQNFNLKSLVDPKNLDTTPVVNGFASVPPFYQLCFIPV
Procedure, shortened: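 CYP2C9 activity was measured with a P450-Glo proluciferin substrate. Enzyme–substrate mix was held with compound for 10 min at room temperature, then NADPH regeneration solution was added for 1 h at 37C. Luciferin product was read as luminescence.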

[7] = biological target: Cytochrome P450 1A2 (Homo sapiens) (UniProt P05177); assay: Cytochrome P450 Family 1 Subfamily A Member 2 (CYP1A2) small molecule antagonists: luciferase reporter qHTS assay (AID 1671199); further: nearly all actives have a fitted effect of over 50% in size; further: potency means the concentration at half of the fitted maximal effect; on activity change, negative = inhibition: series mostly up to about 120 µM
Chain of Cytochrome P450 1A2 (Homo sapiens) (P05177 whole entry, looked up): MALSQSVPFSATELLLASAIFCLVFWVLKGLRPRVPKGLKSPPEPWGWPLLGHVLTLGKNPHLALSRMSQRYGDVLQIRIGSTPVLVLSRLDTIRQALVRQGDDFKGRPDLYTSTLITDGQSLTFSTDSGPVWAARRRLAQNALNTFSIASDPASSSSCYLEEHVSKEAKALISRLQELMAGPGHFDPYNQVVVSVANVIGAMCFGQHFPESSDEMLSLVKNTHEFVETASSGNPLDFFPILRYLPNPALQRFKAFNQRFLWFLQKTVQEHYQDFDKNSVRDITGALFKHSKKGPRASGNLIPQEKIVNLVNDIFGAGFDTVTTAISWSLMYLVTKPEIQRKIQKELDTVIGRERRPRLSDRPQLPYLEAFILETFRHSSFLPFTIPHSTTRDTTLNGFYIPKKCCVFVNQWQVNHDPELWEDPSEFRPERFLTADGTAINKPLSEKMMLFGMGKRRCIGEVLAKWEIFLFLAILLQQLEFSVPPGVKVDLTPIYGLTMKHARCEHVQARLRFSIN
Procedure, shortened: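 Human CYP1A2 activity measured with a P450-Glo proluciferin substrate; compounds in DMSO preincubated 10 min at room temperature with enzyme-substrate mix, then NADPH regeneration system added for 1 h. Luciferin detection reagent, 20 min, luminescence read.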

[8] = biological target: Voltage-gated inwardly rectifying potassium channel KCNH2 (Homo sapiens) (UniProt Q12809); assay: Human Ether-a-go-go-Related Gene (hERG) channel small molecule antagonists: fluorescence cell-based qHTS assay (AID 1671200); further: nearly all actives have a fitted effect of over 50% in size; further: potency means the concentration at half of the fitted maximal effect;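 on activity change, negative = inhibition: hERG-expressing U2OS cells given a thallium stimulus after FluxOR II dye loading; series mostly up to about 77 µM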
Chain of Voltage-gated inwardly rectifying potassium channel KCNH2 (Homo sapiens) (Q12809 whole entry, looked up): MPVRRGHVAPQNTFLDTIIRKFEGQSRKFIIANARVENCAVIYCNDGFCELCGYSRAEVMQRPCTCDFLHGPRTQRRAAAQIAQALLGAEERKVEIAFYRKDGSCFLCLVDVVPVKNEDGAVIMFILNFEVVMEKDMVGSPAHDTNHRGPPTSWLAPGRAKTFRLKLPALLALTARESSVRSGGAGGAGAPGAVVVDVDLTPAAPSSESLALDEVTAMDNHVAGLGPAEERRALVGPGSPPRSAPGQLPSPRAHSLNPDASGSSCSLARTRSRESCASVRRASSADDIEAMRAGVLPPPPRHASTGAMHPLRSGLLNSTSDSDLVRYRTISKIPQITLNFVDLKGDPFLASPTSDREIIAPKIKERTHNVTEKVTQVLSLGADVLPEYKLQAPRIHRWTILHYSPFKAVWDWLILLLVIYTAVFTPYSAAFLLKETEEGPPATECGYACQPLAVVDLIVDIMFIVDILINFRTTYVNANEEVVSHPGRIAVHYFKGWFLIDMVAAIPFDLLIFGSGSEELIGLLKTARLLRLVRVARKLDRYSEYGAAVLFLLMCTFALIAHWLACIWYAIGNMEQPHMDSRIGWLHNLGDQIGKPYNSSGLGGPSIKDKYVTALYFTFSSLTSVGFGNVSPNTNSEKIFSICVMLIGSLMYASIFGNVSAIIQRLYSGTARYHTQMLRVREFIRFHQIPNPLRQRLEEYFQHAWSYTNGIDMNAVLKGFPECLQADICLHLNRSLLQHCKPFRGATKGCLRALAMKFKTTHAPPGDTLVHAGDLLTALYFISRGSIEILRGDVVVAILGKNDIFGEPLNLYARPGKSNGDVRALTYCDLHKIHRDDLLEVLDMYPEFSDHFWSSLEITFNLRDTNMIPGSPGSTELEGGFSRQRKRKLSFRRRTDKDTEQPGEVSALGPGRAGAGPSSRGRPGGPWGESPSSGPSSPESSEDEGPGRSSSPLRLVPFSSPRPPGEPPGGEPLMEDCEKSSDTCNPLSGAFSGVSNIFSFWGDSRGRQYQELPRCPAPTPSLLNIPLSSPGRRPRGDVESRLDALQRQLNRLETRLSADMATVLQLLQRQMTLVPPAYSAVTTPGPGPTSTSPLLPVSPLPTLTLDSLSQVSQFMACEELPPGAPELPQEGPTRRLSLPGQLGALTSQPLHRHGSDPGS
Procedure, shortened: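 In this thallium-flux screen, overnight-cultured U2OS cells bearing the channel are dye-loaded in darkness for an hour, rested 10 min at room temperature, and then monitored kinetically at 480/540 nm for two minutes post-stimulus.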

[9] = biological target: Cytochrome P450 3A4 (Homo sapiens) (UniProt P08684); assay: Cytochrome P450 Family 3 Subfamily A Member 4 (CYP3A4) small molecule antagonists: luciferase reporter qHTS assay (AID 1671201); further: nearly all actives have a fitted effect of over 50% in size; further: potency means the concentration at half of the fitted maximal effect; on activity change, negative = inhibition: series mostly up to about 120 µM
Chain of Cytochrome P450 3A4 (Homo sapiens) (P08684 whole entry, looked up): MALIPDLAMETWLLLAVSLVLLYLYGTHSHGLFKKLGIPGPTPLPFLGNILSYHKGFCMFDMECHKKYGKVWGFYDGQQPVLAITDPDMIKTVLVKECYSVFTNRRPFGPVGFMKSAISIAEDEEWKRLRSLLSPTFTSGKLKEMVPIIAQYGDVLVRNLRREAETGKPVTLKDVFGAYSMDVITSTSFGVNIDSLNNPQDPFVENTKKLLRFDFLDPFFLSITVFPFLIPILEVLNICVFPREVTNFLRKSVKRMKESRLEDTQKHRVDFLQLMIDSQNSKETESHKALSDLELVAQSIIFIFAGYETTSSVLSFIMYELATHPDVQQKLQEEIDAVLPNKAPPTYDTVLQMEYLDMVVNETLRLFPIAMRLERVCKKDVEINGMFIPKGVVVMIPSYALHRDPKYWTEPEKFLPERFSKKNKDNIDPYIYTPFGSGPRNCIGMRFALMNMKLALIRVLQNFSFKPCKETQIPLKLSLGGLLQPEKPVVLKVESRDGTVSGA
Procedure, shortened: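 CYP3A4 activity was followed with a P450-Glo proluciferin substrate. Test compounds in DMSO were preincubated 10 min; NADPH regeneration then ran 1 h, and light output was read 20 min after detection reagent.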

[10] = biological target: Cytochrome P450 2D6 (Homo sapiens) (UniProt P10635); assay: Cytochrome P450 Family 2 Subfamily D Member 6 (CYP2D6) small molecule antagonists: luciferase reporter qHTS assay (AID 1671196); further: nearly all actives have a fitted effect of over 50% in size; further: potency means the concentration at half of the fitted maximal effect; on activity change, negative = inhibition: series mostly up to about 120 µM
Chain of Cytochrome P450 2D6 (Homo sapiens) (P10635 whole entry, looked up): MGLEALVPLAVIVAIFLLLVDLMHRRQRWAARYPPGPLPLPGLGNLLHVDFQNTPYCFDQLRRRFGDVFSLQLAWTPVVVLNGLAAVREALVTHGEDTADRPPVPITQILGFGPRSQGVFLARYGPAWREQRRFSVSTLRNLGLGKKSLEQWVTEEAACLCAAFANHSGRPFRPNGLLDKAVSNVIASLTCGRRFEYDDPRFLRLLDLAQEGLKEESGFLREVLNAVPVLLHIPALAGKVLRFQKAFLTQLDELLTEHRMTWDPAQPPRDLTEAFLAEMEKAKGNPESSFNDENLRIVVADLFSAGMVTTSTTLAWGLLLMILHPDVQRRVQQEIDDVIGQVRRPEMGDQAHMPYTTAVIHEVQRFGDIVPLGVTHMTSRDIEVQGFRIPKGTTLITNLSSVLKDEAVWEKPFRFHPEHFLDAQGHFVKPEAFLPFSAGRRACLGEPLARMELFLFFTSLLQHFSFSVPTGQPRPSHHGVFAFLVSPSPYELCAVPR
Procedure, shortened: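 CYP2D6 enzyme–substrate mix was held with compound for 10 min at room temperature, then NADPH regeneration solution was added and the reaction ran 1 h at room temperature. Luciferin product was detected by luminescence after 20 min with detection reagent.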
On the % scale 0 is the no-effect control and ±100 the full control effect.

C=C(C)C(=O)OCCC[Si](Cl)(Cl)Cl
inactive: Potency [1] | Potency [2] | Potency [3] | Potency [4] | Potency [7] | Potency [8]
active: Potency [5] 80.4 µM | Potency [6] 22.7 µM | Potency [9] 12.7 µM

CC(COC(=O)c1ccccc1)OC(=O)c1ccccc1 (stereo not drawn)
inactive: Potency [1] | Potency [2] | Potency [3] | Potency [4] | Potency [9]
active: Potency [5] 20 µM | Potency [6] 15.9 µM | Potency [7] 5.64 µM | Potency [8] 43.6 µM

COc1ccc(C#N)cc1
inactive: Potency [1] | Potency [2] | Potency [3] | Potency [4] | Potency [10] | Potency [5] | Potency [6] | Potency [8] | Potency [9]

C=CC(=C)CCC=C(C)C
inactive: Potency [1] | Potency [2] | Potency [3] | Potency [4] | Potency [10] | Potency [7] | Potency [8]

CC1=CP(=O)(c2ccccc2)CC1 (stereo not drawn)
inactive: Potency [1] | Potency [2] | Potency [3] | Potency [4] | Potency [5] | Potency [6] | Potency [7] | Potency [8] | Potency [9]

CC(C)(C)c1cc(CCC(=O)NCCCCCCNC(=O)CCc2cc(C(C)(C)C)c(O)c(C(C)(C)C)c2)cc(C(C)(C)C)c1O
inactive: Potency [1] | Potency [2] | Potency [3] | Potency [4] | Potency [10] | Potency [7] | Potency [8]
active: Potency [6] 1.42 µM | Potency [9] 2.83 µM

O=C(O)c1cccc(Cl)n1
inactive: Potency [1] | Potency [2] | Potency [3] | Potency [4] | Potency [5] | Potency [6] | Potency [7] | Potency [8] | Potency [9]

CCc1cccc(CC)c1N(COC)C(=O)CS(=O)(=O)O
inactive: Potency [1] | Potency [2] | Potency [3] | Potency [4] | Potency [10] | Potency [5] | Potency [7] | Potency [8] | Potency [9]

CC(O)C#CC(C)O (stereo not drawn)
active: Potency [1] 27 µM | Potency [4] 24.1 µM | Potency [10] 35.2 µM
inactive: Potency [2] | Potency [3] | Potency [6] | Potency [8] | Potency [9]

O=C(O)CCCCCCC(=O)O
active: Potency [10] 35.9 µM
inactive: Potency [1] | Potency [2] | Potency [3] | Potency [4] | Potency [6] | Potency [8] | Potency [9]

CN(C)c1ccc(N=NS(=O)(=O)O)cc1
inactive: Potency [2] | Potency [8]
active: Potency [1] 33.8 µM | Potency [3] 25 µM | Potency [4] 21.7 µM | Potency [5] 0.421 µM | Potency [6] 5.09 µM | Potency [7] 9.45 µM

CCCCCCCC/C=C/CCCOC(C)=O
inactive: Potency [1] | Potency [2] | Potency [3] | Potency [4] | Potency [10] | Potency [8] | Potency [9]
active: Potency [5] 31.7 µM

CCCCCCCOC(=O)c1ccccc1C(=O)OCCCCCCC
active: Potency [5] 39.9 µM | Potency [6] 17.8 µM | Potency [7] 15.9 µM
inactive: Potency [1] | Potency [2] | Potency [3] | Potency [4] | Potency [8]

CN1CN(C)CN(C)C1
inactive: Potency [1] | Potency [2] | Potency [3] | Potency [4] | Potency [5] | Potency [6] | Potency [7] | Potency [8] | Potency [9]

O=C(NO)c1ccccc1
active: Potency [1] 65.3 µM | Potency [4] 29.2 µM | Potency [10] 60.2 µM
inactive: Potency [2] | Potency [3] | Potency [8] | Potency [9]

CCCCCCCCCC(=O)N(C)C
inactive: Potency [1] | Potency [2] | Potency [3] | Potency [8]
active: Potency [4] 62.1 µM | Potency [5] 36.1 µM | Potency [6] 40.5 µM | Potency [7] 36.1 µM

CCCCOC(=O)C(C)CC (stereo not drawn)
inactive: Potency [1] | Potency [2] | Potency [3] | Potency [4] | Potency [10] | Potency [6] | Potency [8] | Potency [9]

CC(C)c1ccccc1N
active: Potency [4] 61.1 µM | Potency [5] 39.9 µM | Potency [9] 28.3 µM
inactive: Potency [1] | Potency [2] | Potency [3] | Potency [10] | Potency [7] | Potency [8]

CCOC(=O)CN
inactive: Potency [1] | Potency [2] | Potency [3] | Potency [4] | Potency [5] | Potency [6] | Potency [7] | Potency [8] | Potency [9]

C=CC(=C)CC/C=C(\C)CCC=C(C)C
active: Potency [7] 15.1 µM | Potency [9] 16.9 µM
inactive: activity change, negative = cytotoxicity [1] -0.798% [at 19 µM] | caspase-3/7 activation [2] 0.541% [at 19 µM] | activity change, negative = cytotoxicity [3] -2.86% [at 19 µM] | activation [4] 8.17% [at 19 µM] | activity change, negative = inhibition [10] -7.39% [at 23.6 µM] | activity change, negative = inhibition [8] -2.72% [at 15.8 µM]
